A word on the AC50: it is the midpoint of the concentration-response curve, whichever way the signal moves.

Structures are written as SMILES. “And” between values parts separate entries of the source, which are not always exact repeats. Equal values may be shown once. A structure can be active in one record and inactive in another. The source made the active and inactive calls. Rule for the calls: active = hit-call score of the fitted dose curve at least 0.9, where 1 is the maximum; inactive = score below 0.9.

Outcome and AC50 data for five compounds are collected here from PubChem BioAssay (EPA / NIEHS).

A short description of assay [1]: BSK_3C_Proliferation: Cell Proliferation Assessment in the BioMAP Diversity Plus: 3C Assay (AID 2283006).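 For AC50: potency may reflect either rise or fall in cell number versus DMSO.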 Particulars: primary human endothelial cells (HUVEC). The procedure, abridged:
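Proliferation as total protein: sulforhodamine B (0.1%) stain of TCA-fixed subconfluent human umbilical vein endothelial cells, absorbance 560 nm, 48 h after dosing. Activity fitted in both directions against DMSO baseline.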

Read-out in assay [2]: E-selectin (Homo sapiens) (UniProt P16581)
The assay can be described thus: BSK_3C_Eselectin: BioMAP Diversity Plus: 3C Assay for Eselectin Biomarker Activity (AID 2283015).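 For Outcome: cell surface E-selectin protein quantified by ELISA 24 h after dosing.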 Particulars: primary human endothelial cells (HUVEC); actives raise or lower the signal. In a few lines: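 E-selectin ELISA readout, fitted bidirectionally relative to DMSO, taken 24 h post-dosing in HUVEC cultures of the 3C system. Overt cytotoxicity tracked with sulforhodamine B staining of parallel wells.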

Read-out in assay [3]: Interleukin-1 alpha (IL1a), IL1A (gene 3552)
The assay can be described thus: BSK_BE3C_IL1a: BioMAP Diversity Plus: BE3C Assay for Interleukin-1 alpha (IL1a) Biomarker Activity (AID 2283016). Particulars: primary human bronchial epithelial cells; actives raise or lower the signal. The procedure, abridged:
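IL-1a measured by ELISA after 24 h treatment of human primary bronchial epithelial cells, with gain or loss of signal fitted versus DMSO. Parallel cultures stained with SRB gauge overt cytotoxicity.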

Read-out in assay [4]: Monocyte Chemoattractant Protein-1 (MCP1), CCL2 (gene 6347)
Description: BSK_3C_MCP1: BioMAP Diversity Plus: 3C Assay for Monocyte Chemoattractant Protein-1 (MCP1) Biomarker Activity (AID 2283017). Particulars: primary human endothelial cells (HUVEC); actives raise or lower the signal. In a few lines: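 MCP-1 was measured by ELISA 24 h after dosing in primary HUVEC 3C cultures and fitted in both directions relative to DMSO; cytotoxicity was checked by SRB total-protein staining in parallel wells.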

Read-out in assay [5]: Interleukin-8 (IL8), CXCL8 (gene 3576)
Description: BSK_3C_IL8: BioMAP Diversity Plus: 3C Assay for Interleukin-8 (IL8) Biomarker Activity (AID 2283020). Particulars: primary human endothelial cells (HUVEC); actives raise or lower the signal. In a few lines: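 IL-8 was measured by ELISA in HUVEC cultures 24 h after chemical dosing, with gain or loss of signal fitted relative to DMSO. Parallel SRB total-protein staining tracked overt cytotoxicity.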

The nature of assay [6]: BSK_3C_SRB: Viability Assessment in the BioMAP Diversity Plus: 3C Assay (AID 2283023).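 Note: fitted both ways against DMSO so a hit may be signal rise or drop.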 Particulars: primary human endothelial cells (HUVEC). The procedure, abridged: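 Cytotoxicity readout in parallel HUVEC 3C cultures: after 24 h compound exposure, cells fixed with 10% TCA, stained with 0.1% SRB and read at 560 nm. Gain or loss relative to DMSO fitted.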
Read-out in assay [7]: Matrix Metallopeptidase 1 (MMP1), MMP1 (gene 4312)
The assay can be described thus: BSK_BE3C_MMP1: BioMAP Diversity Plus: BE3C Assay for Matrix Metallopeptidase 1 (MMP1) Biomarker Activity (AID 2283024). The settings on record: primary human bronchial epithelial cells; actives raise or lower the signal. The procedure, abridged: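 ELISA measurement of MMP-1 after 24 h compound exposure of primary human bronchial epithelial cells. Changes in either direction fitted relative to DMSO; parallel SRB staining checked overt cytotoxicity.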

Read-out in assay [8]: Pselectin, SELP (gene 6403)
The assay can be described thus: BSK_4H_Pselectin: BioMAP Diversity Plus: 4H Assay for Pselectin Biomarker Activity (AID 2283026). Particulars: primary human endothelial cells (HUVEC); actives raise or lower the signal. The procedure, abridged: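 ELISA of surface P-selectin on HUVEC, 24 h after dosing, with parallel SRB staining (0.1% after 10% TCA fixation, 560 nm) for overt cytotoxicity. Activity fitted in both directions relative to DMSO.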

Assay [9] in a line: BSK_4H_SRB: Viability Assessment in the BioMAP Diversity Plus: 4H Assay (AID 2283027).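 For AC50: curves fitted both ways versus DMSO so AC50 may be loss or gain.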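 Note: cells exposed to compound for 24 h before staining.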 Particulars: primary human endothelial cells (HUVEC). The procedure, abridged: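 HUVEC, 24 h post-dose; 10% TCA fix, 0.1% SRB stain, A560 nm. Total protein = overt cytotoxicity, parallel to biomarker read. Bidirectional fit vs DMSO baseline.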
Assay [10] in a line: BSK_BE3C_SRB: Viability Assessment in the BioMAP Diversity Plus: BE3C Assay (AID 2283028). Particulars: primary human bronchial epithelial cells. In a few lines: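 Cytotoxicity read-out: SRB (0.1%) staining of TCA-fixed (10%) human lung bronchial epithelial cells, absorbance 560 nm, 24 h post-dosing. Curves fitted both directions relative to DMSO.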
Read-out in assay [11]: Thrombomodulin, THBD (gene 7056)
The assay can be described thus: BSK_3C_Thrombomodulin: BioMAP Diversity Plus: 3C Assay for Thrombomodulin Biomarker Activity (AID 2283029). Particulars: primary human endothelial cells (HUVEC); actives raise or lower the signal. In a few lines:
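ELISA measurement of thrombomodulin on HUVEC surface 24 h after chemical dosing; activity fitted in both directions relative to DMSO vehicle.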

Read-out in assay [12]: Vascular endothelial growth factor receptor 2 (Homo sapiens) (UniProt P35968)
The assay can be described thus: BSK_4H_VEGFRII: BioMAP Diversity Plus: 4H Assay for Vascular endothelial growth factor receptor 2 (VEGFR2) Biomarker Activity (AID 2283031).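 For AC50: cell-surface VEGFR2 protein level quantified by ELISA.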 The settings on record: primary human endothelial cells (HUVEC); actives raise or lower the signal. The procedure, abridged: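 Measured by ELISA after 24 h of compound treatment: VEGFR2 on primary human umbilical vein endothelial cells, fitted in both directions relative to DMSO. Parallel cultures received SRB staining (560 nm) for overt cytotoxicity.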

Read-out in assay [13]: Interferon-gamma inducible Protein 10 (IP10), CXCL10 (gene 3627)
The assay can be described thus: BSK_BE3C_IP10: BioMAP Diversity Plus: BE3C Assay for Interferon-gamma inducible Protein 10 (IP10) Biomarker Activity (AID 2283034). The settings on record: primary human bronchial epithelial cells; actives raise or lower the signal. The procedure, abridged:
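IP-10 quantified by ELISA in human primary bronchial epithelial cell cultures at 24 hours post-dosing. Gain or loss of signal fitted relative to DMSO; parallel SRB staining assessed overt cytotoxicity.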

Read-out in assay [14]: Urokinase-type plasminogen activator receptor (uPAR), PLAUR (gene 5329)
The assay can be described thus: BSK_BE3C_uPAR: BioMAP Diversity Plus: BE3C Assay for Urokinase-type plasminogen activator receptor (uPAR) Biomarker Activity (AID 2283039).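 For Outcome: cells exposed to compound for one day before measurement.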 Particulars: primary human bronchial epithelial cells; actives raise or lower the signal. The procedure, abridged: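 uPAR levels were measured by ELISA after 24 h compound treatment of primary human bronchial epithelial cells, fitted in both directions relative to DMSO. Parallel SRB staining served as the cytotoxicity read-out.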

Read-out in assay [15]: Interleukin-6 (IL6), IL6 (gene 3569)
The assay can be described thus: BSK_CASM3C_IL6: BioMAP Diversity Plus: CASM3C Assay for Interleukin-6 (IL6) Biomarker Activity for (AID 2283040). The settings on record: primary human coronary artery smooth muscle cells; actives raise or lower the signal.

Read-out in assay [16]: Human Leukocyte Antigen - DR isotype (HLADR), HLA-DRA (gene 3122)
Description: BSK_CASM3C_HLADR: BioMAP Diversity Plus: CASM3C Assay for Human Leukocyte Antigen - DR isotype (HLADR) Biomarker Activity (AID 2283043).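 Note: cell-surface HLA-DR protein level quantified by ELISA.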 The settings on record: primary human coronary artery smooth muscle cells; actives raise or lower the signal.

Read-out in assay [17]: Macrophage colony-stimulating factor (MCSF), CSF1 (gene 1435)
Description: BSK_CASM3C_MCSF: BioMAP Diversity Plus: CASM3C Assay for Macrophage colony-stimulating factor (MCSF) Biomarker Activity (AID 2283044).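 Note: M-CSF protein amount quantified by ELISA after 24 h exposure.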 Particulars: primary human coronary artery smooth muscle cells; actives raise or lower the signal.

Read-out in assay [18]: Low-density lipoprotein receptor (LDLR), LDLR (gene 3949)
The assay can be described thus: BSK_CASM3C_LDLR: BioMAP Diversity Plus: CASM3C Assay for Low-density lipoprotein receptor (LDLR) Biomarker Activity (AID 2283045).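 Note: LDLR protein level on the cell surface quantified by ELISA.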 Particulars: primary human coronary artery smooth muscle cells; actives raise or lower the signal.

Read-out in assay [19]: Monocyte Chemoattractant Protein-1 (MCP1), CCL2 (gene 6347)
The assay can be described thus: BSK_CASM3C_MCP1: BioMAP Diversity Plus: CASM3C Assay for Monocyte Chemoattractant Protein-1 (MCP1) Biomarker Activity (AID 2283046).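 Note: MCP-1 level quantified by ELISA 24 h after dosing.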 The settings on record: primary human coronary artery smooth muscle cells; actives raise or lower the signal.

Assay [20] in a line: BSK_CASM3C_Proliferation: Cell Proliferation Assessment in the BioMAP Diversity Plus: CASM3C Assay (AID 2283047).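 Note: sub-confluent cells exposed 48 h before staining; fitted both ways against DMSO so gain or loss of cell number.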 Particulars: primary human coronary artery smooth muscle cells.

E-selectin (Homo sapiens), sequence (P16581 whole entry, looked up): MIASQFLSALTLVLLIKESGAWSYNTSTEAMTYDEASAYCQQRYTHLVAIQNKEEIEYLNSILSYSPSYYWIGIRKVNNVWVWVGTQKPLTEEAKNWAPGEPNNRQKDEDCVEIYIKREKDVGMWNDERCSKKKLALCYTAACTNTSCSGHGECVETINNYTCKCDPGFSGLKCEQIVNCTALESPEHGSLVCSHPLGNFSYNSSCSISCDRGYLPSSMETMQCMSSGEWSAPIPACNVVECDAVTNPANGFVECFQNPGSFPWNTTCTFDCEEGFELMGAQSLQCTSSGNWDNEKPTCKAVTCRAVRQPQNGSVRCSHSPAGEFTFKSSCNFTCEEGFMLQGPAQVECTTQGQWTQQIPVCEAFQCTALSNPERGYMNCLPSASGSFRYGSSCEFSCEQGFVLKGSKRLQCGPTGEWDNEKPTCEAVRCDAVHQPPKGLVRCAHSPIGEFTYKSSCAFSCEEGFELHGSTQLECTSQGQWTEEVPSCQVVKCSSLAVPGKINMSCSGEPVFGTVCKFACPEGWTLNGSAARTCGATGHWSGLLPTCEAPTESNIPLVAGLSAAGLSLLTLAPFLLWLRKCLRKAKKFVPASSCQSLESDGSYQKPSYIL

Consider `O=[N+]([O-])O`, for which the result in assay [1], in assay [2], in assay [3], in assay [4], in assay [5] and in assay [6] was inactive. The result in assay [7], in assay [8], in assay [9], in assay [10], in [11] and in [12] was inactive. Besides, the result in [13], in assay [14], in assay [15], in [16], in assay [17] and in [18] was inactive. In addition, the outcome in assay [19] and in assay [20] was inactive.

Consider `O=C1C(Cl)=C(Cl)C(=O)C(Cl)=C1Cl`, for which the AC50 was 5.26 µM (active) in [1]; 10.3 µM (active) in [2]; 30.5 µM (active) in assay [3]; 12.4 µM (active) in assay [4]; 20 µM (active) in assay [5]; 4.97 µM (active) in assay [6]. In addition, the AC50 in assay [7] was 33.9 µM (active); in [8], 12.8 µM (active); in assay [9], 11.9 µM (active); in assay [11], 5.02 µM (active); in assay [12] it was 34.3 µM (active); in assay [13], 33.2 µM (active). The AC50 was 29.2 µM (active) in assay [14]; 20 µM (active) in assay [15]; 14.4 µM (active) in assay [16]; 20 µM (active) in [17]; 20 µM (active) in [19]; 5.78 µM (active) in assay [20]. Moreover, the result in [10] and in assay [18] was inactive.

As for `O=C(CCl)c1ccccc1`, the AC50 in assay [1] is 6.81 µM (active); in assay [2], 6.97 µM (active); in assay [3], 32.6 µM (active); in [4] it was 7.4 µM (active); in assay [5] it was 10.9 µM (active); in [6] it was 20 µM (active). Besides, the AC50 was 3.29 µM (active) in [8]; 14.3 µM (active) in [9]; 29.9 µM (active) in [13]; 12.7 µM (active) in [15]; 6.84 µM (active) in [16]; 12.9 µM (active) in [17]. Besides, the AC50 is 33 µM (active) in [18], 12.5 µM (active) in assay [19] and 2.44 µM (active) in assay [20]. For the same compound, the outcome in [7], in assay [10], in [11], in assay [12] and in assay [14] was inactive.

`COCC(=O)N(c1c(C)cccc1C)N1CCOC1=O`: the result in assay [1], in assay [2], in assay [3], in assay [4], in assay [5] and in assay [6] was inactive. The outcome in assay [7], in assay [8], in assay [9], in [10], in [11] and in [12] was inactive. The outcome in assay [13], in assay [14], in assay [15], in assay [16], in [17] and in [18] was inactive. For the same compound, the outcome in [19] and in [20] was inactive.

Turning to `O=C(O)CCCc1ccc(N(CCCl)CCCl)cc1`, the AC50 in assay [1] is 12.1 µM (active) and 6.56 µM (active); in [2], 20 µM (active); in [3], 20 µM (active); in assay [4] it was 20 µM (active) and 28.2 µM (active); in [6], 20 µM (active); in assay [8], 13.6 µM (active) and 20 µM (active). The AC50 in [9] was 20 µM (active); in assay [13], 16.2 µM (active) and 20 µM (active); in assay [15], 15.8 µM (active) and 20 µM (active); in assay [16], 15.9 µM (active) and 20 µM (active); in [17], 17 µM (active) and 15.7 µM (active); in assay [18] it was 20 µM (active). Besides, the AC50 is 24 µM (active) and 20 µM (active) in assay [19]; 20 µM (active) and 1.6 µM (active) in assay [20]. Also, the outcome in [5], in assay [7], in [10], in [11], in assay [12] and in [14] was inactive. Moreover, the result in [18] was inactive.
